# HePTP inhibitor: inhibitors of human HePTP phosphatase, primary screen, biochemical, absorbance, leukemia target | inhibition, % at 20 µM | recombinant HePTP phosphatase activity, OD absorbance | 0.64% of 110,000 active | Tyrosine-protein phosphatase non-receptor type 7 (Homo sapiens), P35236; in the data active = inhibition above about 50%
# Smad3 inh: Smad3/FoxH1 peptide binding inhibitors, primary screen, biochemical, TR-FRET; Mothers against decapentaplegic homolog 3 (Homo sapiens), P84022; TR-FRET Smad3/Dy647-FoxH1 peptide binding, europium anti-His; inhibition, % at 25 µM; 0.29% of 88,000 active;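 active = compounds that reduce the energy-transfer binding signal between the protein and its labelled peptide by more than half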
# Target sequence (P84022 whole entry, looked up): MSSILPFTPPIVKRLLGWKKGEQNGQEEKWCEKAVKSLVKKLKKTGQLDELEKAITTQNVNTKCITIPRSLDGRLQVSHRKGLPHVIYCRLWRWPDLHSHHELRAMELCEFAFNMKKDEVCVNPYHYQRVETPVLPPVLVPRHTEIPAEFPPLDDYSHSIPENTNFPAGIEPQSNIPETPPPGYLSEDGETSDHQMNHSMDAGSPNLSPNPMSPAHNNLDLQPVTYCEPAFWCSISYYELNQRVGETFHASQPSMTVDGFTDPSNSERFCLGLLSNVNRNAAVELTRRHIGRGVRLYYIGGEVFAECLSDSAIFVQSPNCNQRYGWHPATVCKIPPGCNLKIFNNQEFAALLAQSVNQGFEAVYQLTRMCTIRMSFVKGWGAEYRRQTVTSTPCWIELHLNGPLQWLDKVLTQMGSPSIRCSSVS
# ERb coact inh: inhibitors of ERβ-SRC1 coactivator interaction, primary screen, biochemical, TR-FRET, ERβ LBD, SRC-1 peptide; Estrogen receptor beta (Homo sapiens), Q92731; TR-FRET ER-beta LBD / SRC1-Cy5 peptide binding; receptor agonist-loaded with 1 µM estradiol; inhibition, % at 25.6 µM; 1.3% of 86,000 active; AID 633, 2007;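 active = compounds whose percent inhibition of the receptor-coactivator binding signal exceeds about 50% in the single-dose screen, limit read from the data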
# ERa SRC1 pot: enhancers of ERα–SRC-1 coactivator binding, primary screen, biochemical, TR-FRET, ERα LBD, low estradiol; Estrogen receptor (Homo sapiens), P03372; coactivator binding (% of control), % at 25.6 µM; 1.3% of 86,000 active; TR-FRET ERalpha-LBD/SRC-Cy5 coactivator binding, 2 h; 100 = basal binding, no effect; in the data active = activity above about 200%;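 also: binding measured in presence of low estradiol as agonist stimulus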
# Calb biofilm kill: clotrimazole potentiators killing Candida biofilms, primary screen, with clotrimazole, Alamar Blue; C. albicans biofilm + clotrimazole; inhibition, % at 6 µM; 0.14% of 85,000 active; AID 834, 2007;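 active = inhibition above 20%; inactive = inhibition below 20%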;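 also: preformed 24 hr biofilms exposed to compound for 48 hr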
# ERa coact inh: ERα–SRC-1 coactivator interaction inhibitors, primary screen, biochemical, TR-FRET, ERα LBD, estradiol-bound; AID 629, 2007; inhibition, % at 25.6 µM; TR-FRET ER-alpha LBD / SRC-1 peptide; Estrogen receptor (Homo sapiens), P03372; 1.7% of 86,000 active; in the data active = inhibition above about 50%
# Numbers stand for hits; 0 = inactive; - = not tested or not shown; [ ] = another dose, or the depositor's remark. In the library only some 2.9% were active in any assay of this set; here they are far more common.
SMILES,HePTP inhibitor,Smad3 inh,ERb coact inh,ERa SRC1 pot,Calb biofilm kill,ERa coact inh
Cc1ccc(-c2cc(C(=O)Nc3cc(C)ccc3C)[nH]n2)c(O)c1,0,0,0,0,0,0
O=C(NCCCN1CCc2ccccc2C1)C1CCN(c2nnc(-n3cccc3)s2)CC1,0,0,0,0,0,72[fluorescence artefact?]
Cc1ccc(-c2nc3cc(Cl)ccc3o2)cc1NC(=O)C(Cl)(Cl)Cl,53,-,-,-,-,-
CCOc1cccc(-c2nnc3sc(-c4ccc(C)cc4)nn23)c1,0,0,0,0,0,0
O=C(Cn1c2ccccc2c(=O)c2ccccc21)N/N=C/c1cc([N+](=O)[O-])ccc1N1CCCC1,0,-,-,-,-,-
O=C(Nc1ccc(-c2nnc(-c3ccccc3)o2)cc1)c1ccc(Cl)cc1,0,-,-,-,-,-
Cc1nn(-c2ccccc2)c2sc(C(=O)C(C#N)c3ccccn3)cc12 (stereo not drawn),0,0,93[fluorescence artefact?],0,0,79[fluorescence artefact?]
O=C(Nc1sc2c(c1C(=O)N1CCCCC1)CCCCC2)c1ccc([N+](=O)[O-])cc1,0,-,-,-,-,-
O=C(N/N=C/c1ccc(Cl)c([N+](=O)[O-])c1)c1cc2ccccc2o1,0,-,-,-,-,-
Cc1ccc(N2CC(C(=O)Nc3ccccn3)CC2=O)cc1 (stereo not drawn),0,0,63[fluorescence artefact?],0,0,0
COc1ccc(NC(=O)C2=C(C)NC(=O)NC2c2cccc(OC)c2)cc1 (stereo not drawn),0,-,-,-,-,-
Cc1ccc(N=Cc2c(O)n(-c3ccc4c(c3)OCO4)c(=O)c3ccccc23)cc1,-,0,0,0,0,69
O=C(O)CCCNC(=O)OCc1ccccc1,0,0,0,0,0,0
Cc1ccc2nc(NC(=O)CSc3ncn[nH]3)sc2c1,0,-,-,-,-,-
C=CCc1cccc(/C=N/N=C2c3ccccc3Cc3ccccc32)c1O,0,-,-,-,-,-
O=C(Nc1nc2ccccc2[nH]1)C1CC(=O)N(c2ccc3c(c2)OCCO3)C1 (stereo not drawn),0,0,0,0,-,68[fluorescence artefact?]
CCC/C(=N/Nc1ccc(Cl)cc1)c1cnnc(-c2ccccc2)n1,-,0,67[fluorescence artefact?],0,0,94
CCN(CC)S(=O)(=O)c1cc(C(=O)Nc2cccc(C(=O)O)c2)ccc1Cl,0,-,-,-,-,-
O=C1Nc2ccccc2SC(c2ccccc2)C1O (stereo not drawn),-,0,88,0,0,95
CCCC(C)NC(=O)c1c(-c2c(Cl)cccc2Cl)noc1C (stereo not drawn),0,-,-,-,-,-
c1ccc(-n2ncc3c(N4CCN(c5ccccn5)CC4)nc(N4CCCCC4)nc32)cc1,0,0,0,0,0,0
O=C(N/N=C\c1ccc([N+](=O)[O-])o1)c1nc(-c2ccccc2)cc(-c2ccccc2)n1,51,-,-,-,-,-
COc1cc([N+](=O)[O-])cc(/C=C2\C(=O)NC(=O)N(c3ccc(Br)c(C)c3)C2=O)c1O,0,-,-,-,-,-
COC(=O)c1ccccc1NC(=O)c1sc(N)nc1C,0,0,0,0,0,0
O=C1c2ccccc2-c2cc(=O)[nH]c3cccc1c23,0,-,-,-,-,-
SMILES,HePTP inhibitor,Smad3 inh,ERb coact inh,ERa SRC1 pot,Calb biofilm kill,ERa coact inh
COc1ccccc1CN(Cc1cc2cc3c(cc2[nH]c1=O)OCCO3)Cc1nnnn1Cc1ccco1,-,0,0,0,0,0
CCc1nnc(NC(=O)CSc2nnc3scc(-c4ccc(C)cc4)n23)s1,0,0,0,0,0,0
CCOC(=O)c1c2c(n(C)c1C)C(=O)C(=O)c1ccc(Br)cc1-2,-,68[fluorescence artefact?],0,0,0,0
Cc1nnc(NC(=O)CSc2nnc3scc(-c4ccc(C)c(C)c4)n23)s1,0,0,0,259,0,0
COCCN(CCOC)C(=O)c1c[nH]c2ccc(S(=O)(=O)N(C)c3ccc(F)cc3)cc2c1=O,0,0,0,0,0,53[fluorescence artefact?]
O=c1c2ccccc2nc(SCCc2ccccc2)n1Cc1ccccc1,0,-,-,-,-,-
Cc1ccc2c(c1)C1C=CCC1C(C(=O)O)N2 (stereo not drawn),102,-,-,-,-,-
COc1cc(C=NN2CCN(Cc3ccccc3)CC2)cc(OC)c1OC,0,-,-,-,-,-
COc1ccc(N2C(=O)/C(=C/c3ccc(OCc4ccc(F)cc4)c(OC)c3)C(=O)NC2=S)cc1,0,-,-,-,-,-
CCOc1ccc2[nH]c(=O)c(=O)[nH]c2c1,0,0,54,0,0,52[fluorescence artefact?]
O=C(Nc1ccc(N2CCOCC2)cc1)c1cc2ccccc2oc1=O,0,-,-,-,-,-
Cc1ccc2c(Cl)c(C(=O)O)sc2c1,0,-,-,-,-,-
CCC(O)CNc1nc(-n2nc(C)cc2C)nc2sc3c(c12)CCCC3 (stereo not drawn),0,0,0,203,0,0
COc1ccc(Oc2nc3c(c(=O)n(C)c(=O)n3C)n2Cc2ccccc2)cc1,-,0,0,208[fluorescence artefact?],0,0
c1ccc(-n2ncc3c(N4CCN(c5ccccn5)CC4)nc(N4CCOCC4)nc32)cc1,0,0,0,220[fluorescence artefact?],0,0
O=C(CSc1nc2ccccc2s1)c1sc2sc3ccccc3[n+]2c1O,-,96,-,-,-,-
O=c1[nH]c2cc3c(cc2cc1CN(Cc1ccccc1)Cc1nnnn1Cc1ccco1)OCCO3,0,0,0,216,0,0
CCCNCC1COc2ccccc2O1 (stereo not drawn),-,0,80,0,0,84[fluorescence artefact?]
CCc1c(C)sc(NC(=O)CCc2ccc(OC)cc2)c1C(=O)OC,104,-,-,-,-,-
CSc1ccccc1NC(=O)c1ccccc1N(C)S(C)(=O)=O,0,0,0,0,0,0
COc1ccc(-n2nc(C(=O)NCc3ccco3)c3c4ccccc4n(C)c3c2=O)cc1,0,0,0,329[fluorescence artefact?],0,0
O=C(O)c1ccc(C(=O)c2ccccc2)o1,0,-,-,-,-,-
COc1ccccc1C(NC(=O)Cc1ccccc1)c1c(OC(C)=O)ccc2ccccc12 (stereo not drawn),0,-,-,-,-,-
COC(=O)c1ccc(Oc2nc(C(N)=O)cc(-c3ccccc3)n2)cc1,-,0,0,264[fluorescence artefact?],0,0
O=C1/C(=C/c2ccc(O)cc2)SC(=S)N1Cc1ccco1,0,-,-,-,-,-
SMILES,HePTP inhibitor,Smad3 inh,ERb coact inh,ERa SRC1 pot,Calb biofilm kill,ERa coact inh
O=c1c2c([nH]c3ccccc13)C(=C1CCCC1)CC2,0,0,84,0,0,77[fluorescence artefact?]
O=C(Nc1ccn(C2CC(OC(=O)c3ccccc3)C(CO)O2)c(=O)n1)c1ccccc1 (stereo not drawn),0,0,0,507[fluorescence artefact?],-,0
Cc1ccc(S(=O)(=O)c2c(N)n(Cc3ccco3)c3nc4ccccc4nc23)cc1,0,0,0,0,0,0
COc1ccc(-c2nn(C)c3sc(C(=O)NCc4ccco4)cc23)cc1OC,0,0,59[fluorescence artefact?],0,0,80[fluorescence artefact?]
CCOc1ccc(-c2nnc3sc(-c4ccccc4OC)nn23)cc1,0,0,0,941[fluorescence artefact?],0,0
COc1ccccc1/C=C/C(=O)c1c(-c2ccccc2)c2cc(C)ccc2[nH]c1=O,0,-,-,-,-,-
COc1nc2c(C)cccc2cc1-c1noc(-c2ccco2)n1,0,0,0,0,0,55[fluorescence artefact?]
CCOC(=O)c1c(NC(=S)Nc2ccc(C)cc2)sc2c1CCN(Cc1ccccc1)C2,0,-,-,-,-,-
CC1(C)Cc2ccccc2/C(=C/C(=O)Nc2ccc([N+](=O)[O-])cc2)N1,0,-,-,-,-,-

# Screens (PubChem BioAssay)
